The list is not random: actives were taken first. Their share in the collection is about 9.9%.
Tau fluor counter: Counterscreen qHTS for Inhibitors of Tau Fibril Formation, Fluorescence Polarization. tau K18 P301L Alexa594 fluorescence, heparin fibrillization. Potency, µM (titrated, usually from 57.7 µM), without a hit: top-dose activity change, negative = decrease. hit rate 0.93% among 280,000. AID 1463, 2008; active means well fitted curve in the direction sought with a large enough effect; inconclusive means small, poorly fitted or top-dose-only effect, or another doubt; inactive means no such curve, though single readings can be large; an effect the other way counts as inactive or inconclusive; further: nearly all actives have a fitted effect of over 55% in size
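Human K18 P301L tau (15 uM unlabeled plus 0.24 uM Alexa 594-labeled, final) in 100 mM sodium acetate pH 7 was mixed with compound and 20 uM heparin and incubated 6 hr at 37 C.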
Tau fibril ThT: qHTS for Inhibitors of Tau Fibril Formation, Thioflavin T Binding; Microtubule-associated protein tau (Homo sapiens), P10636; recombinant tau K18 P301L (four-repeat tau fragment), heparin-induced fibrillization, ThT fluorescence; Potency, µM (highest dose often 57.4 µM), inactives show at the top dose activity, negative = inhibition, usual class: inhibitors; hit rate 2.1% among 270,000; AID 1460, 2008; active means well fitted curve in the direction sought with a large enough effect; inconclusive means small, poorly fitted or top-dose-only effect, or another doubt; inactive means no such curve, though single readings can be large; an effect the other way counts as inactive or inconclusive; further: nearly all actives have a fitted effect of over 55% in size
Target sequence (P10636 561-689 P618L limits assumed): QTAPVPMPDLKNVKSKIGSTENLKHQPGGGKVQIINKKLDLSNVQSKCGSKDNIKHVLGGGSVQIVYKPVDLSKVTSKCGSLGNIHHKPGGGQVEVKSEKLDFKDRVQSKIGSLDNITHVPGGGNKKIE
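Recombinant human tau K18 fragment […] carrying P301L, 15 uM unlabeled plus 0.24 uM Alexa 594-labeled, was fibrillized with 20 uM heparin in 100 mM sodium acetate pH 7 for 6 hr at 37 C; 30 uM ThT fluorescence read after 1 hr.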
Tau FP inhib: qHTS for Inhibitors of Tau Fibril Formation, Fluorescence Polarization. K18 P301L tau heparin fibrillization, Alexa594 FP, 6 h. Potency, µM (series often up to 57.7 µM), without a hit: at the highest dose activity, negative = inhibition, hits mostly inhibitors. hit rate 0.39% among 280,000; active means well fitted curve in the direction sought with a large enough effect; inconclusive means small, poorly fitted or top-dose-only effect, or another doubt; inactive means no such curve, though single readings can be large; an effect the other way counts as inactive or inconclusive; further: nearly all actives have a fitted effect of over 55% in size
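Read-out: fluorescence polarization of Alexa 594-labeled tau (0.24 uM), 555 nm excitation, 632 nm emission. Mixtures held 15 uM unlabeled K18 P301L, compound and 20 uM heparin, pH 7 acetate buffer, incubated 6 hr at 37 C.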
ALDH1A1 inh: qHTS Assay for Inhibitors of Aldehyde Dehydrogenase 1 (ALDH1A1). Potency, µM (top dose mostly 75.3 µM), without a hit: at the highest dose activity, negative = inhibition, actives largely listed as inhibitors. hit rate 7.3% among 220,000. Purified ALDH1A1, NADH fluorescence, propionaldehyde substrate. Aldehyde dehydrogenase 1A1 (Homo sapiens), P00352. AID 1030, 2008;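 further: plate controls were no enzyme wells and a reference inhibitor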
Target sequence (P00352 whole entry, looked up): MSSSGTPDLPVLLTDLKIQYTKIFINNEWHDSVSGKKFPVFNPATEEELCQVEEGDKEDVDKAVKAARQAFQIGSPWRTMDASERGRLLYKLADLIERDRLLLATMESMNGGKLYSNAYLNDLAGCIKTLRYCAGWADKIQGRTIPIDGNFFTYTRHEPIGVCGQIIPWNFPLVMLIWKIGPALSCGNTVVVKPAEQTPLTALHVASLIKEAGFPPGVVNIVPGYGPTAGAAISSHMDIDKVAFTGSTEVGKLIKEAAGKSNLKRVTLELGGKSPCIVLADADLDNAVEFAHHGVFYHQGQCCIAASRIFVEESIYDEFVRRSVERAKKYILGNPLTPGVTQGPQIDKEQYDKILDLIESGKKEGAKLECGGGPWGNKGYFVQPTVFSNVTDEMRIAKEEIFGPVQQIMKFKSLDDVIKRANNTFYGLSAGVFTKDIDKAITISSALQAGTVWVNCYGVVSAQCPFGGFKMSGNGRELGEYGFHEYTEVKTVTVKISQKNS
KDM4E inh: qHTS Assay for Inhibitors of Human Jumonji Domain Containing 2E (JMJD2E); JMJD2E catalytic domain, FDH-coupled NADH fluorescence (FDH is formaldehyde dehydrogenase); AID 2147, 2009; Potency, µM (highest dose often 57.1 µM), for the others: at the top dose activity change, negative = inhibition, actives largely listed as inhibitors; hit rate 1.6% among 230,000; Lysine-specific demethylase 4E (Homo sapiens), B2RXH2;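 further: 0% = wells with enzyme and -100% = buffer wells without enzyme; nearly all actives have a fitted effect of over 50% in size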
HPGD inh: qHTS Assay for Inhibitors of HPGD (15-Hydroxyprostaglandin Dehydrogenase) | hit rate 4.3% among 150,000 | 15-hydroxyprostaglandin dehydrogenase [NAD(+)] (Homo sapiens), P15428 | purified HPGD, NADH fluorescence kinetic, PGE2 substrate | Potency, µM, for inactives: at the top dose activity change, negative = inhibition, usual class: inhibitors
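NADH formation kinetics: reaction with 30 uM PGE2 and 1 mM NAD+ (final), 20 nM enzyme, Tris-HCl pH 8 with Tween 20, after 15 min compound preincubation at room temperature. Fluorescence change, last versus first of five reads.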
The depositor's hits bear a star; [ ] = dose if it differs, or a comment. Unless noted, the call rests on the fitted dose curve; in most records, active means well fitted inhibition curve with a large enough effect (not every such curve was filed as active); inconclusive means small, poorly fitted or top-dose-only effect, or another doubt; inactive means no such curve, though single readings can be large or run the other way. Unless noted, on the % scale 0 is the no-effect control and ±100 the full control effect; potency means the concentration at half of the fitted maximal effect.

Results for N#C/C(=C\NC(=S)c1ccncc1)c1nc2ccccc2s1 ?
ALDH1A1 inh: inconclusive; HPGD inh: -17.3%

How did COc1cc2[nH]c(=S)nc(NCCC(C)C)c2cc1OC do in these assays?
Tau fluor counter: -16.6%; Tau fibril ThT: -7.9%; Tau FP inhib: 11.6%; ALDH1A1 inh: inconclusive; KDM4E inh: inconclusive

Results for COc1cc(Cl)c(C)cc1NC(=O)Cn1ncc2c3ccccc3n(Cc3ccccc3)c2c1=O ?
Tau fluor counter: -17.0%; Tau fibril ThT: 3.7%; Tau FP inhib: -0.6%

Results for CCC(Cn1nnc2ccccc2c1=O)NC(=O)Nc1cccc(C)c1C (stereo unspecified) ?
Tau fluor counter: 0.5%; Tau fibril ThT: 4.8%; Tau FP inhib: 2.9%

How did CCCCC(=O)Nc1ccc(C(=O)N2CCCC(C(=O)OCC)C2)cc1 (stereo unspecified) do in these assays?
Tau fluor counter: -6.5%; Tau fibril ThT: -10.8%; Tau FP inhib: -16.1%; ALDH1A1 inh: inconclusive; KDM4E inh: -2.3%; HPGD inh: 14.1µM*

Results for CCOC(=O)CSc1nsc(SCC(=O)OCC)c1C#N ?
Tau fluor counter: -8.2%; Tau fibril ThT: inconclusive; Tau FP inhib: 8.4%; ALDH1A1 inh: 6.7%; KDM4E inh: 6.3%; HPGD inh: -24.1%

What do the screens show for `CC(C)N1C(=O)S/C(=C/c2ccc(Sc3nc4ccccc4[nH]3)o2)C1=O`?
Tau fluor counter: inconclusive; Tau fibril ThT: inconclusive; Tau FP inhib: inconclusive; ALDH1A1 inh: 7.08µM*; KDM4E inh: -8.8%; HPGD inh: -27.0%

What do the screens show for `COc1cc(Br)cc(CNc2ccc(F)c([N+](=O)[O-])c2)c1O`?
Tau fluor counter: 25.1µM*[quencher]; Tau fibril ThT: 15.8µM*; Tau FP inhib: -1.3%; ALDH1A1 inh: inconclusive; KDM4E inh: 1.3%

What do the screens show for `O=C1c2ccccc2C(=O)C12OC2c1ccc(Cl)cc1Cl` (stereo unspecified)?
Tau fluor counter: inconclusive; Tau fibril ThT: 10µM*; Tau FP inhib: inconclusive; ALDH1A1 inh: 25.1µM*; KDM4E inh: -25.4%; HPGD inh: -18.2%

How did CCOC(=O)c1[nH]c(C)c(C(=O)NC(CC)Cc2ccccc2)c1C (stereo unspecified) do in these assays?
Tau fluor counter: 0.9%; Tau fibril ThT: 3.7%; Tau FP inhib: 6.2%

Results for O=C(Nc1ccc(F)cc1)c1ccc(COc2ccccc2)cc1 ?
Tau fluor counter: 13.5%; Tau fibril ThT: 8.3%; Tau FP inhib: -12.4%; ALDH1A1 inh: 2.7%; KDM4E inh: 1.1%; HPGD inh: -11.4%

How did COc1ccccc1NCC(=O)N/N=C/C=C/c1ccccc1 do in these assays?
Tau fluor counter: inconclusive; Tau fibril ThT: 14.1µM*; Tau FP inhib: 4.1%; ALDH1A1 inh: 14.1µM*; KDM4E inh: inconclusive; HPGD inh: -16.3%

What do the screens show for `COC(=O)c1ccc([C@H]2Nc3ccc(S(=O)(=O)Nc4cccc(C)c4)cc3[C@H]3C=CC[C@H]32)cc1`?
Tau fluor counter: inconclusive; Tau fibril ThT: inconclusive; Tau FP inhib: 3.8%

How did COc1cccc(-c2cc(C(=O)O)no2)c1 do in these assays?
Tau fluor counter: -9.9%; Tau fibril ThT: -20.0%; Tau FP inhib: 2.9%; ALDH1A1 inh: 0.562µM*; KDM4E inh: -3.0%; HPGD inh: 5.62µM*

How did O=[N+]([O-])c1cccnc1N1CCC(c2cc(-c3ccc(Cl)cc3)n[nH]2)CC1 do in these assays?
Tau fluor counter: inconclusive; Tau fibril ThT: 7.94µM*; Tau FP inhib: -7.8%; ALDH1A1 inh: inconclusive; KDM4E inh: -6.9%; HPGD inh: -22.0%

What do the screens show for `Cc1[nH]c2ccccc2c1SCCNC(=O)c1ccc(S(=O)(=O)N2CCCC2)cc1`?
Tau fluor counter: 15.8µM*[quencher]; Tau fibril ThT: -14.7%; Tau FP inhib: 6.5%; ALDH1A1 inh: inconclusive; KDM4E inh: 1.3%; HPGD inh: -4.7%

What do the screens show for `CC(=Nc1ccccc1)C1=C(O)COC1=O`?
Tau fluor counter: -3.0%; Tau fibril ThT: -14.6%; Tau FP inhib: 11.0%; ALDH1A1 inh: 5.62µM*; KDM4E inh: 0.8%; HPGD inh: -9.1%

Results for Cc1cc(-c2nn(-c3ccccc3F)cc2CN2CCC(C(N)=O)CC2)c(C)s1 ?
Tau fluor counter: -9.3%; Tau fibril ThT: -4.6%; Tau FP inhib: -6.9%; ALDH1A1 inh: 2.0%; KDM4E inh: -0.5%

How did CC(C)COC(=O)C(C#N)c1nc2ccccc2nc1N1CCN(Cc2ccccc2)CC1 (stereo unspecified) do in these assays?
Tau fluor counter: -5.4%; Tau fibril ThT: -11.9%; Tau FP inhib: 4.2%; ALDH1A1 inh: 12.6µM*; KDM4E inh: -28.2%; HPGD inh: -15.0%

How did CC(=O)C(Cc1ccccc1)NC(=O)CCl (stereo unspecified) do in these assays?
Tau fluor counter: -3.3%; Tau fibril ThT: -2.9%; Tau FP inhib: -7.9%; ALDH1A1 inh: 22.4µM*; KDM4E inh: inconclusive

What do the screens show for `CC(=O)OCc1ccc2c(c1)OCO2`?
ALDH1A1 inh: -9.2%; HPGD inh: -12.5%

How did Cc1ccc(C2=N/C(=C\c3cccs3)C(=O)N2Nc2ccccc2)cc1 do in these assays?
Tau fluor counter: inconclusive; Tau fibril ThT: inconclusive; Tau FP inhib: -4.9%; ALDH1A1 inh: inconclusive; KDM4E inh: -1.7%; HPGD inh: -15.0%

What do the screens show for `O=C(NC(=S)N1CCN(c2ccc([N+](=O)[O-])cc2)CC1)c1ccc(F)cc1`?
Tau fluor counter: -22.2%; Tau fibril ThT: inconclusive; Tau FP inhib: 0.3%; ALDH1A1 inh: 7.08µM*; KDM4E inh: -3.1%; HPGD inh: -26.5%

What do the screens show for `Cc1ccc(NC(=O)/C=C\C(=O)O)c([N+](=O)[O-])c1`?
Tau fluor counter: -7.3%; Tau fibril ThT: -14.5%; Tau FP inhib: 4.9%; ALDH1A1 inh: 12.6µM*; KDM4E inh: 1.3%; HPGD inh: -6.8%

Screening results as filed in PubChem.
